Source: PubChem
Most compounds without a hit are left out; they make up all but 10% or so of the library.
ROMK primary = ROMK potassium channel modulators, primary screen, cell-based, thallium flux, MLSMR library; ATP-sensitive inward rectifier potassium channel 1 (Homo sapiens), P48048; Tet-inducible ROMK, thallium flux fluorescence; actives lie on both sides; B-score at 10 µM; 130,000 tested, 2% active; AID 1918, 2009;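 active = signal ratio slope over the read window, or its plate-corrected B-score, at least 3 SD from the plate mean, either direction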;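 also: B-score of the F/F0 ratio slope over 7 to 12 s after thallium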
Target sequence (P48048 whole entry, looked up): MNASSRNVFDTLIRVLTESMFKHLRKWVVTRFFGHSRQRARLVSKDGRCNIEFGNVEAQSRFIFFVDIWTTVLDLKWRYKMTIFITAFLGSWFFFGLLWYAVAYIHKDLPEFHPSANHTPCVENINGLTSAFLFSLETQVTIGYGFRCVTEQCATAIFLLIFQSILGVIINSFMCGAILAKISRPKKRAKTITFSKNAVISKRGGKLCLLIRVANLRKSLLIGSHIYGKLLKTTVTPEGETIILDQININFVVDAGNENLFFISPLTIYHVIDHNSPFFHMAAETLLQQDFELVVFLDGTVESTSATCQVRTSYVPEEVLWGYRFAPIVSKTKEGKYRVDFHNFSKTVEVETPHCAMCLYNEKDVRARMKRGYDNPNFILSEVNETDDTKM
L major viab = Leishmania major promastigote growth inhibition, primary screen | Leishmania major promastigotes, resazurin fluorescence viability | inhibition, % at 10 µM | 200,000 tested, 9% active | AID 1063, 2008; in the data active = inhibition above about 50%;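 also: promastigotes grown with compound for 44 hours at 28 °C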
Insulin prom inh = inhibitors of insulin promoter-driven GFP, primary screen, imaging, TRM-6 cells (human fetal islet line), eGFP reporter, cell count. inhibition, % at 2 µM. 130,000 tested, 0.9% active. reporter expression induced with tamoxifen. AID 1273, 2008;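 active = inhibition above the mean plus 3 SD, with well images judged a real hit on visual review, cut at about 60% in these data, passing the limit was not always enough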
p97 inhibitor = inhibitors of human p97 ATPase, primary screen, biochemical; 220,000 tested, 0.42% active; AID 1481, 2009; recombinant p97 ATPase, Kinase-Glo ATP luminescence, 3 h; inhibition, % at 8 µM; Transitional endoplasmic reticulum ATPase (Homo sapiens), P55072; in the data active = inhibition above about 15%;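 also: 0% = DMSO vehicle and 100% = wells lacking enzyme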
bCat KO growth = primary screen for growth suppressors in beta-catenin knockout HCT116 cells (colon tumor, human); 140,000 tested, 1.5% active; HCT116 beta-catenin knockout viability, CellTiter-Glo, 60 h; hits give low values; viability, % at 10 µM;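 active = viability at or under a set limit, the compound median less 4 SD, cut at about 6% in these data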;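 also: 0% = Hyamine 1622 control at 20 µM and 100% = untreated cell control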
PTEN del growth = growth suppression of PTEN-null HCT116, primary screen, cell-based, CellTiter-Glo | AID 827, 2007 | 140,000 tested, 1.2% active | HCT116 PTEN-null viability, 60 h; hits give low values | viability, % at 10 µM;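 active = viability at or below a set limit, 4 SD under the median of all tested compounds, cut at about 3.7% in these data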;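 also: PTEN knockout HCT116 line with beta catenin targeted HCT116 as companion control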
* = called active by the depositor; . = no result shown.

SMILES	ROMK primary	L major viab	Insulin prom inh	p97 inhibitor	bCat KO growth	PTEN del growth
O=C(Nc1ccc(Cl)c(C(F)(F)F)c1)NC1CC2CCCC(C1)N2Cc1ccccc1 (stereo unspecified)	.	100*	-7	8	.	.
COc1ccccc1CN1C[C@@H]2C[C@@H](c3[nH]c4c(C)cccc4c3C)N3CCC[C@@]23C1=O	-1.8	53*	.	4	.	.
O=C(NCCCN1CCOCC1)c1cc2c(s1)CCCC2	.	91*	-70	6	94	102
O=C(CNc1cccc2ccccc12)N/N=C/C(Br)=C/c1ccccc1	.	-2	-63	5	2.7*	1.2*
Nc1nnc(CC(=O)N/N=C/c2ccc(-c3cccc(C(=O)O)c3)o2)s1	-0.3	.	.	9	.	.
COc1ccc(NS(=O)(=O)c2cc(NC(=O)[C@@H](NC(=O)c3ccccc3)C(C)C)ccc2C)cc1	-0.04	41	10	2	31	36
c1ccc(CCCNc2ncccn2)cc1	.	-7	-400	5	93	96
CCN(CC)S(=O)(=O)c1ccc2c(c1)c(=O)c(C(=O)NCc1ccco1)cn2C	0.33	29	.	2	.	.
O=[N+]([O-])c1cccc(S(=O)(=O)c2ccc(NCCO)c([N+](=O)[O-])c2)c1	-2.9	1	.	0	.	.
O=c1c(Br)c(N2CCCCC2)cnn1-c1ccccc1	-1.1	21	.	3	.	.
Cc1ccccc1S(=O)(=O)c1c(C)cc(-c2ccccc2)[nH]c1=O	.	-11	16	0	95	98
CC(=O)c1c(C)[nH]c(C(=O)Nc2nc(-c3ccc(-c4ccccc4)cc3)cs2)c1C	0.35	97*	11	-5	12	11
CCOC(=O)C1=C(C)NC(SCC(=O)Nc2cc(C)on2)=C(C#N)C1c1cccs1 (stereo unspecified)	.	60*	-50	-5	62	64
COc1ccc(Cl)cc1NC(=O)c1ccoc1C	.	0	-54	0	85	90
Cc1occc1C(=O)NNC(=O)c1ccccc1Br	0.6	-4	30	-7	94	95
CCC1(CC)C(=O)N(C)C(=O)NC1=Nc1ccc(OC)cc1	0.11	-2	22	2	105	105
O=C(O)CNS(=O)(=O)c1ccc(C2CCCCC2)cc1	-0.29	-7	56	0	.	.
CN1CCC(OC(=O)c2cccc(Br)c2)CC1	0.018	93*	10	2	88	94
CN(C)CCOc1ccc2c(c1)Sc1ccccc1CC2=O	-1.7	100*	8	2	75	98
O=C(Nc1nnc(C2CC2)s1)C1Cc2ccccc2CN1S(=O)(=O)c1cccs1 (stereo unspecified)	.	17	6	6	68	80
CC1=CC2=NC(=O)/C(=C\c3ccc(-c4cccc(Cl)c4)o3)C(=N)N2O1	-0.73	58*	-33	2	103	92
Cc1cc[n+](C(C)C(=O)c2ccc(-c3ccccc3)cc2)cc1 (stereo unspecified)	0.58	90*	41	2	.	.
CC(CCc1ccccc1)NC(=S)NC1CCCCC1 (stereo unspecified)	.	25	-29	-1	.	.
O=C(CSc1c2c(nc3cc(Cl)ccc13)CCCC2)NCc1ccco1	.	39	64	1	68	62
CSc1ccc(/C=C/C(=O)c2ccc(NC(=O)Cc3ccccc3)cc2)cc1	.	91*	-3	1	23	18
SMILES	ROMK primary	L major viab	Insulin prom inh	p97 inhibitor	bCat KO growth	PTEN del growth
CCCc1nc2c(nnn2Cc2ccccc2Cl)c(=O)[nH]1	-0.71	-8	.	0	.	.
COc1ccc(CNC(=O)c2ccc[nH]2)cc1Cl	-0.073	3	26	-1	.	.
CC(C)=CCCC(C)N(C=O)C(C)CCC=C(C)C (stereo unspecified)	.	2	46	-3	.	.
Cc1cc(C(=O)CCl)c(C)n1CCc1ccc(Cl)cc1	-1.1	101*	.	3	.	.
Cc1cc(N/N=C2\CC(C)CC(C)(C)C2)nc2ccccc12 (stereo unspecified)	-0.81	99*	-27	0	.	.
COCC(C)NC(=O)/C(=C/c1ccccc1)c1ccccc1 (stereo unspecified)	0.096	6	.	2	.	.
Cc1ccccc1-n1nc(C(=O)c2cccs2)cc(-c2nc3ccccc3[nH]2)c1=N	.	98*	17	5	54	50
Cc1cc(Cl)ccc1NC(=S)N1CCN(Cc2ccc3c(c2)OCO3)CC1	-0.45	87*	11	-6	85	89
CCC(C)NCCCCOc1ccc(C)cc1[N+](=O)[O-] (stereo unspecified)	-1.3	88*	-17	-2	96	105
CCOc1ccc(-n2nnnc2-c2nc3ccccc3s2)cc1	0.042	-3	-40	-1	3.3*	3.1*
Cc1onc(-c2c(Cl)cccc2Cl)c1C(=O)N=C(N)N1CC(C)OC(C)C1 (stereo unspecified)	-0.027	.	.	2	.	.
c1cnc2ccc(C(c3nnnn3C3CCCC3)N3CCN4CCCC4C3)cc2c1 (stereo unspecified)	.	52*	-24	1	95	92
CC(=O)N(Cc1ccc(F)cc1)C1=C(NCCc2ccccc2)C(=O)c2ccccc2C1=O	-2.9	100*	-16	-1	1.9*	2.3*
CC(CC(=O)NCc1cccnc1)c1ccccc1 (stereo unspecified)	0.003	-3	-438	3	75	94
CCCS(=O)(=O)c1cscc1NC(=O)c1c(-c2c(F)cccc2Cl)noc1C	.	.	.	2	.	.
COC(=O)CN1C(=S)N(Cc2ccccc2)C(=O)C1CC(=O)Nc1ccc(OC)cc1 (stereo unspecified)	-0.39	-1	80*	-7	78	79
COc1cc2nc(N3CCN(C(=O)C4COc5ccccc5O4)CC3)nc(N)c2cc1OC (stereo unspecified)	.	50	27	-2	4.6*	9
COc1ccc(/C=N/Nc2ncnc3c2[nH]c2ccccc23)c(OC)c1OC	-0.029	66*	31	-4	94	87
O=[N+]([O-])c1ccc(Nc2nc(NCCO)nc(N3CCCC3)n2)cc1	-0.91	45	.	3	.	.
COC(=O)c1c(C(C)=O)c(C)n(C)c1C	.	.	.	7	.	.
CCN(CC)CCNC(=S)NC(=O)c1cn(-c2ccccc2)nc1-c1ccc(OC)cc1	-0.4	91*	.	0	.	.
CC(=O)Oc1ccc(N(C(C)=O)S(=O)(=O)c2ccc(C)c([N+](=O)[O-])c2)cc1	0.54	30	-41	3	93	91
